Among the data in the antibiotic and cytotoxicity screens of Wong et al. (2023) are growth inhibition call values, retold here.

About 500 (1.3%) of roughly 39,000 compounds were called active. For the sample, actives were picked, then their nearest neighbours and some compounds at random.

The test deals with S. aureus RN4220. The test is described as follows: growth inhibition call (relative growth <= 0.2). The settings on record: 50 µM.
On to `COc1ccc(NC(=O)N(C)C[C@H]2OCCCC[C@H](C)Oc3ccc(NS(=O)(=O)c4ccc(F)cc4)cc3C(=O)N([C@@H](C)CO)C[C@H]2C)cc1`, for which the growth inhibition call was “inactive”.
As for `C[C@@H]1CCCCO[C@@H](CN(C)S(=O)(=O)c2ccc(Cl)cc2)[C@H](C)CN([C@H](C)CO)C(=O)c2cc(NS(=O)(=O)c3ccccc3)ccc2O1`, the growth inhibition call is “inactive”.
Regarding `C[C@H](CO)N1C[C@H](C)[C@@H](CN(C)C(=O)Nc2ccc(C(F)(F)F)cc2)Oc2c(NS(C)(=O)=O)cccc2C1=O`, the growth inhibition call is “inactive”.
For `CO[C@@H]1CN(C)C(=O)c2cc(NC(=O)C3CC3)ccc2OC[C@H](C)N(C(=O)CN2CCOCC2)C[C@H]1C`, the growth inhibition call was “inactive”.
In the case of `CC1(C)[C@@H](OC(=O)CCC(=O)O)CC[C@@]2(C)[C@H]1CC[C@]1(C)[C@H]2C(=O)C=C2[C@@H]3C[C@@](C)(C(=O)O)CC[C@]3(C)CC[C@]21C` it was “inactive”.
Under `CC(=O)O[C@H]1C[C@@]2(C)[C@@H](C[C@@H](O)[C@H]3[C@@]4(C)CC[C@@H](O)[C@@H](C)[C@@H]4CC[C@@]32C)/C1=C(\CCC=C(C)C)C(=O)O` stands “active”; under `NC[C@H]1O[C@H](O[C@H]2[C@H](O)[C@@H](O[C@H]3O[C@H](CO)[C@@H](O)[C@H](N)[C@H]3O)[C@H](N)C[C@@H]2N)[C@H](N)C[C@@H]1O`, “active”.
In the case of `O=C(CN1CCOCC1)N[C@H]1CC[C@@H](CCNC(=O)C2CCCCC2)O[C@H]1CO` it was “inactive”.
As to `CO[C@H]1C[C@@H](O[C@@H]2/C(C)=C/C[C@@H]3C[C@@H](C[C@]4(CC[C@H](C)[C@@H](C5CCCCC5)O4)O3)OC(=O)[C@@H]3C=C(C)/C(=N/O)[C@H]4OC/C(=C\C=C\[C@@H]2C)[C@]43O)O[C@@H](C)[C@@H]1O`, the growth inhibition call is “inactive”.
As to `CCC(CC)c1nc(Nc2ccccc2)c2ccccc2n1`, the growth inhibition call was “active”.
In the case of `C[C@@H]1CN([C@@H](C)CO)C(=O)Cc2cc(NC(=O)CCN3CCOCC3)ccc2O[C@@H]1CN(C)S(=O)(=O)c1ccc(Cl)cc1`, the growth inhibition call is “inactive”.
With `COc1ccccc1C#Cc1ccc2c(c1)O[C@@H](CN(C)C(C)=O)[C@H](C)CN([C@@H](C)CO)S2(=O)=O`, the growth inhibition call is “inactive”.
`C=CCOC(=O)[C@@H]1[C@H]2C(=O)O[C@H](c3ccccc3)[C@H](c3ccccc3)N2[C@H](c2ccc(OCCOC(=O)[C@@H]3C[C@@H]4C(=O)N[C@@H](Cc5ccccc5)C(=O)N4[C@@H]3c3ccc(O)cc3)cc2)[C@@]12C(=O)Nc1ccccc12`: the growth inhibition call is “inactive”.
Under `Cc1noc(C)c1NC(=O)N(C)C[C@@H]1Oc2ccc(NC(=O)C3CC3)cc2CC(=O)N([C@H](C)CO)C[C@H]1C` stands “inactive”; under `COC(=O)[C@@H](N)Cc1ccc(-n2cc(CCC(=O)NO)nn2)cc1`, “active”.
Under `CC(C)NC(=O)N(C)C[C@H]1Oc2ccc(NC(=O)NC3CCCCC3)cc2CC(=O)N([C@H](C)CO)C[C@H]1C` stands “inactive”; under `O=C(C[C@@H]1CC[C@H]2[C@@H](COC[C@@H](O)CN2C(=O)Nc2cccc(Cl)c2)O1)NCCCN1CCOCC1`, “active”; under `CC(=O)N[C@@H](CCCNC(=N)N)C(=O)N[C@H]1CSSC[C@@H](C(N)=O)NC(=O)[C@H](Cc2c[nH]c3ccccc23)NC(=O)[C@H](CCCNC(=N)N)NC(=O)[C@@H](Cc2ccccc2)NC(=O)[C@H](Cc2cnc[nH]2)NC(=O)[C@@H](C)NC1=O`, “inactive”.
With `CN(C)[C@@H]1C(=O)[C@@H](C(N)=O)C(=O)[C@@]2(O)C(=O)[C@H]3C(=O)c4c(O)cccc4C[C@H]3C[C@@H]12`, the growth inhibition call is “inactive”.
Under `C[C@H]1CN([C@@H](C)CO)C(=O)c2cc(NC(=O)Nc3ccc(C(F)(F)F)cc3)ccc2O[C@@H]1CN(C)CC1CCCCC1` stands “inactive”.
On to `Cc1cccc2c3c(ccc12)C1=C(C(=O)C3=O)C(C)CO1` (stereo not drawn), for which the growth inhibition call is “active”.
In the case of `C[C@@H]1CN([C@@H](C)CO)C(=O)Cc2cc(NC(=O)c3ccncc3)ccc2O[C@@H]1CN(C)S(=O)(=O)c1ccc(F)cc1` it was “inactive”; in that of `CC1COc2c(N3CCN(C)CC3)c(F)cc3c(=O)c(C(=O)O)cn1c23` (stereo not drawn), “active”.
In the case of `COCC#Cc1ccc([C@H]2[C@H](CO)N3C(=O)CN(C(=O)C4CCOCC4)C[C@@H]23)cc1` it was “inactive”; in that of `O=C(N/N=C/c1ccc(CO)o1)c1ccccn1`, “inactive”.
For the compound `Cc1cc(C)c(-c2ccc(NC(=O)[C@H](Cc3ccc(C(=O)NCCS(=O)(=O)O)cc3)c3ccc(-c4ccc(C(C)(C)C)cc4)cc3)cc2)c(C)c1`, the growth inhibition call was “inactive”.
Regarding `Cn1cnc(CCNC(=O)C[C@H]2CC[C@H]3[C@@H](COC[C@@H](O)CN3C(=O)Nc3ccc(Cl)cc3)O2)c1`, the growth inhibition call is “inactive”.
With `COCC(=O)Nc1ccc2c(c1)C(=O)N(C)[C@@H]1CC[C@@H](CC(=O)N3CCc4ccccc4C3)O[C@H]1CO2`, the growth inhibition call was “inactive”.
In the case of `C[C@@H]1CN([C@H](C)CO)S(=O)(=O)c2ccc(C#CCN(C)C)cc2O[C@@H]1CN(C)Cc1ccccn1` it was “inactive”; in that of `Oc1ccc(C2(c3ccccc3F)CCC(F)(F)CC2)cc1`, “active”.
For `C[C@@H]1CCCCO[C@H](CN(C)S(=O)(=O)c2cccs2)[C@@H](C)CN([C@@H](C)CO)C(=O)c2cc(NC(=O)CCC(F)(F)F)ccc2O1`, the growth inhibition call was “inactive”.
Turning to `COc1ccc(NC(=O)N(C)C[C@H]2Oc3c(NC(=O)c4cnccn4)cccc3C(=O)N([C@@H](C)CO)C[C@@H]2C)cc1`, the growth inhibition call is “inactive”.
Take `O=C(O)C1C(=CCO)OC2CC(=O)N21.[LiH]` (stereo not drawn): the growth inhibition call is “active”.
Under `COc1cc(OC)cc(-c2ccc([C@H]3CC(=O)C[C@@H](c4ccccc4)C34C(=O)OC(C)(C)OC4=O)cc2)c1` stands “inactive”; under `COc1ccc(S(=O)(=O)Nc2cccc3c2O[C@@H](CN(C)C(=O)NC(C)C)[C@@H](C)CN([C@@H](C)CO)C3=O)cc1`, “inactive”; under `C[C@H]1CN([C@@H](C)CO)S(=O)(=O)c2ccc(C#Cc3ccccc3)cc2O[C@H]1CN(C)C(=O)CN(C)C`, “active”.
Consider `C[C@H]1CN([C@@H](C)CO)S(=O)(=O)c2ccc(Br)cc2O[C@H]1CN(C)S(=O)(=O)c1ccccc1`, for which the growth inhibition call was “inactive”.
In the case of `C[C@@H]1CCCCO[C@H](CN(C)S(=O)(=O)c2ccccc2)[C@@H](C)CN([C@@H](C)CO)C(=O)c2cc(NC(=O)Nc3ccccc3)ccc2O1` it was “inactive”; in that of `Cn1c(=O)c2cn3ncccc3c2n(C)c1=O`, “inactive”; in that of `C[C@H](CO)N1C[C@H](C)[C@H](CN(C)Cc2ccncc2)Oc2ccc(NC(=O)Nc3cccc4ccccc34)cc2CC1=O`, “inactive”.
As for `CNC1CCC(c2ccc(Cl)c(Cl)c2)c2ccccc21.Cl` (stereo not drawn), the growth inhibition call is “active”.
Regarding `COc1ccc(NC(=O)Nc2ccc3c(c2)C(=O)N([C@H](C)CO)C[C@H](C)[C@H](CN(C)C(=O)C2CCCCC2)OCCCC[C@H](C)O3)cc1`, the growth inhibition call was “inactive”.
As for `COc1ccc(NC(=O)N(C)C[C@H]2OCCCC[C@@H](C)Oc3ccc(NC(=O)Nc4ccccc4)cc3C(=O)N([C@H](C)CO)C[C@H]2C)cc1`, the growth inhibition call was “inactive”.
`C[C@@H](C[N+](C)(C)C)OC(N)=O`: the growth inhibition call was “inactive”.
Turning to `Cn1sccc1=O`, the growth inhibition call is “inactive”.
`CCN(CC)CCS(=O)(=O)[C@@H]1CCN2C(=O)c3coc(n3)CC(=O)C[C@H](O)/C=C(C)/C=C\CNC(=O)/C=C/[C@@H](C)[C@H](C(C)C)OC(=O)[C@@H]12`: the growth inhibition call was “active”.
Turning to `Cc1noc(C)c1NC(=O)Nc1ccc2c(c1)CC(=O)N([C@H](C)CO)C[C@@H](C)[C@@H](CN(C)C(=O)Nc1ccc(C(F)(F)F)cc1)O2`, the growth inhibition call is “inactive”.
In the case of `CO[C@@H]1[C@@H](O[C@@H]2O[C@H](C)[C@@H](O[C@H]3C[C@@](C)(O)[C@@H](O)[C@H](C)O3)[C@H](N(C)C)[C@H]2O)[C@@H](CC=O)C[C@@H](C)[C@@H](O[C@H]2CC[C@H](N(C)C)[C@@H](C)O2)/C=C/C=C/CC(C)OC(=O)C[C@H]1OC(C)=O` (stereo partly drawn), the growth inhibition call is “inactive”.
